# Assay results published in PubChem BioAssay AID540356 (Broad Institute, 2011).
# Among all 2,500 compounds or so, about 360 (14%) were called active.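 The calls were made as follows: active = signal-lowering compounds whose fitted half-maximal concentration AC50 is no higher than ten times their top tested concentration; inconclusive = flat curve with 30 to 70% inhibition, or poor fit; inactive = flat within 30%, signal increase, or AC50 above limit.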 A selection follows.
# Test: non-specific inhibitors of H2O2 luminol chemiluminescence – biochemical, luminescence, no ALR or DTT, cherry-pick, artefact control for ALR inhibitor project, dose response (AID 540356);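 as to activity change, negative = inhibition: 0% = median of neutral control wells and -100% = median of quercitin 100 µM wells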
# Conditions: HRP/H2O2 luminol luminescence counterscreen; series mostly up to 10 µM; activity change, negative = inhibition: at the top concentration
Compound,"activity change, negative = inhibition",AC50
COc1ccc(CNc2cc(C)ccc2C)c(OC)c1OC,-0.348% (inactive),–
COc1ccc(N2CCN(C(=O)Cc3cccs3)CC2)cc1,-2.6% (inactive),–
COc1ccc(C)cc1NC(=O)c1cc2c(CO)cnc(C)c2oc1=N,1.17% (inactive),–
Nc1nc(-c2ccc3ccccc3c2)cs1,0.746% (inactive),–
O=C(NCC(=O)N1CCN(c2ccccc2O)CC1)c1cccs1,6.02% (inactive),–
O=c1cc(-c2ccccc2)[nH]c2[nH]n(-c3ccccc3)c(=O)c12,-14.8% (inactive),–
CCN(CCNS(=O)(=O)c1ccc2[nH]c(=O)sc2c1)c1ccccc1,-0.959% (inactive),–
COc1ccc(-c2cn[nH]c2N)c(OC)c1,–,7 µM (active)
Cn1nc(-c2ccc(Cl)cc2)c2cc(C(=O)NCCCN3CCCC3)sc21,-0.462% (inactive),–
S=c1[nH]nc(-c2cccc3ccccc23)n1-c1cccnc1,-7.05% (inactive),–
O=c1[nH]c(/C=C\c2cccc(F)c2)nc(O)c1[N+](=O)[O-],-1.32% (inactive),–
CC(=O)Oc1ccc(-c2cccc(C(=O)N(C)c3ccc(O)cc3)c2)cc1,-3.13% (inactive),–
COc1cc(OC)cc(C(=O)Nc2ccc(S(=O)(=O)Nc3cc(C)nc(C)n3)cc2)c1,-13.2% (inactive),–
COc1ccc(N2CCN(C(=O)CCNS(=O)(=O)c3ccccc3)CC2)cc1,-0.005% (inactive),–
Cc1ccc(N/N=C2/CCCNC2=O)cc1,-2.46% (inactive),–
COc1cc(/C=N/NC(=O)c2cc(-c3ccc4c(c3)OCO4)n[nH]2)ccc1O,-3.44% (inactive),–
Cc1cc(O)c(Sc2ncn[nH]2)cc1NS(=O)(=O)c1ccc(Cl)cc1,-11.3% (inactive),–
Cc1cccc(N2CC(C(=O)Nc3ccccc3N3CCCC3)CC2=O)c1C (stereo unspecified),-8.55% (inactive),–
CC(C)=NNc1nc(-c2ccc(N3C(=O)CCC3=O)cc2)cs1,–,6.32 µM (active)
COc1ccc(N=C2C(=O)Nc3ccccc32)cc1,-1.56% (inactive),–
Nc1ccc(N2CCN(C(=O)c3ccco3)CC2)cc1,-15% (inactive),–
Cc1ccsc1C=Nc1ccc(O)cc1,-11.6% (inactive),–
O=C(NCCCN1CCCC1)c1ccc2c(Cl)c3c(nc2c1)CCCC3,-1.03% (inactive),–
C(=C\c1nc2ccccc2[nH]1)/c1ccccc1,-1.61% (inactive),–
Cc1ccc(S(=O)(=O)Nc2c(C(=O)O)[nH]c3ccccc23)c(C)c1,-9.26% (inactive),–

Compound,"activity change, negative = inhibition",AC50
Cc1ccc2c(C)c(C(=O)Nc3ccc(S(=O)(=O)Nc4onc(C)c4C)cc3)oc2c1,-6.98% (inactive),–
Cc1c(Cl)c(-c2n[nH]c(=S)n2-c2ccccc2)nn1C,-3.37% (inactive),–
S=c1[nH]nc(-c2ccc(Cl)cc2)n1-c1ccc(Cl)cc1,-8.06% (inactive),–
COc1ccccc1NS(=O)(=O)c1cc([N+](=O)[O-])ccc1N/N=C/c1c[nH]c2ccccc12,3.54% (inactive),–
O=C(NNc1cccc(Cl)c1)c1cccnc1Cl,–,6.88 µM (active)
C/C(=N\NC(=O)c1csc2ccccc12)c1ccc(O)cc1,-13.2% (inactive),–
O=C(O)c1ccccc1C(=O)Nc1ccc(-c2csc(-c3ccccc3)n2)cc1,1.08% (inactive),–
c1ccc(-c2nnc(CN3CCN(c4ccccc4)CC3)o2)cc1,1.45% (inactive),–
c1ccc(-c2cc(N3CCCCCC3)n[nH]2)cc1,-2.05% (inactive),–
CCN(CCCNC(=O)CNC(=O)Cn1cnc2ccccc2c1=O)c1ccccc1,-0.598% (inactive),–
CN(C)c1ccc(NC(=O)CCn2c(=S)oc3ccccc32)cc1,-3.01% (inactive),–
CCc1ccc(NCc2ccc(OC)c(Cn3ccnc3)c2)cc1,0.244% (inactive),–
CC(=O)Nc1ccc(N2C(=O)CSC2c2ccccc2[N+](=O)[O-])cc1 (stereo unspecified),-1.06% (inactive),–
O=c1[nH]c(/C=C\c2ccccc2F)nc(O)c1[N+](=O)[O-],14.8% (inactive),–
N#CCC(=O)Nc1ccc(C(=O)NCc2cccc(Cl)c2)cc1,3.3% (inactive),–
Cc1cccc(/C=N/n2c(-c3ccccc3)n[nH]c2=S)c1O,-0.122% (inactive),–
COc1ccc(Br)cc1C(=O)Nc1ccc(O)cc1,-12.1% (inactive),–
Nc1nc(-c2c[nH]c3ccccc23)cs1,-0.944% (inactive),–
Cc1ccc(S(=O)(=O)NN2C(=O)/C(=C/c3cccnc3)SC2=S)cc1,0.314% (inactive),–
O=C(NNc1c2ccccc2nc2ccccc12)c1ccccc1O,-2.21% (inactive),–
Cc1nc(SCc2ccc(Cl)c(Cl)c2)ncc1C(=O)O,-2.92% (inactive),–
COc1ccc(-c2cn[nH]c2-c2ccc(OC)cc2O)cc1,-0.281% (inactive),–
COc1ccc(/C=N/NC(=O)CCn2nc(C)cc2C)cc1O,-8.19% (inactive),–
Nc1cccc(CCc2ccncc2)c1,-1% (inactive),–
Cc1ccc(CS(=O)Cc2ccc(C(=O)N3CCN(c4ccccc4)CC3)o2)cc1 (stereo unspecified),0.836% (inactive),–

Compound,"activity change, negative = inhibition",AC50
C=CCn1c(C(C)NC(=O)c2cccc(C)c2)n[nH]c1=S (stereo unspecified),-5.54% (inactive),–
Cc1ccc(C2C(C#N)=C(N)Oc3cc(N)ccc32)cc1 (stereo unspecified),0.893% (inactive),–
N/C(=N/O)c1ccccc1N1CCC(Cc2ccccc2)CC1,-3.88% (inactive),–
CC(C)NS(=O)(=O)c1ccc2c(c1)NCC2,-1.5% (inactive),–
CCc1c(C)c2cc(Cl)c(O)c(CN3CCCCC3)c2oc1=O,-0.144% (inactive),–
O=C(NN=C1CCC(=NNC(=O)c2cccnc2)CC1)c1cccnc1,–,8.24 µM (active)
CCn1c(-c2ccccc2O)n[nH]c1=S,-2.43% (inactive),–
C/C(=N\NC(=O)c1ccncc1)c1ccc(N(C)C)cc1,-1.54% (inactive),–
COc1ccc2nc(N3CCCC3)[nH]c2c1,-7.05% (inactive),–
CC(=O)N1CCN=C1SCc1cccc(F)c1,0.475% (inactive),–
Cc1ccc(N2C(=O)CC(NNC(=O)c3cccc(S(=O)(=O)N4CCCC4)c3)C2=O)cc1 (stereo unspecified),0.793% (inactive),–
Cc1cc(S(=O)(=O)N2CCN(c3ccccc3O)CC2)c(C)s1,-1.49% (inactive),–
COc1ccc(NCC(=O)N/N=C/C2CCCCC2)cc1,-4.24% (inactive),–
C/C(Cl)=C\Cn1c(Nc2ccccc2)nc2c1c(=O)n(C)c(=O)n2C,-2.8% (inactive),–
Cc1cccc(C2CN(C)CCc3c2cc(O)c(O)c3Cl)c1 (stereo unspecified),–,8.78 µM (active)
O=C(O)CCCN1C(=O)/C(=C\c2ccc(-c3nc4ccccc4s3)o2)SC1=S,-3.96% (inactive),–
COc1ccccc1N1CCN(C2CCCN(C(=O)CCc3c(C)noc3C)C2)CC1 (stereo unspecified),-1.06% (inactive),–
Cc1ccc(NC2CCCN(C(=O)CCc3scnc3C)C2)cc1C (stereo unspecified),-3.85% (inactive),–
Oc1ccc(/C=N/N=C/c2ccc(O)c(O)c2)cc1O,–,2.39 µM (active)
NC(=O)c1ccc(CSc2nc3ccccc3s2)cc1,2.17% (inactive),–
CC(=O)N1CC[n+]2c(-c3ccc(Cl)cc3)csc21,-1.68% (inactive),–
CCN(CC)c1ccc(C(=O)N/N=C(\C)c2ccc(O)cc2)cc1,-5.31% (inactive),–
O=C(NCCN1CCCc2ccccc21)C1CCC(=O)N(CCc2ccccc2)C1 (stereo unspecified),0.511% (inactive),–
c1csc(-c2nc3ccccn3c2NC2CCCCC2)c1,-1.18% (inactive),–
Cc1ccc(NC(=O)CCC(=O)N/N=C/c2ccc(O)cc2)cc1,-3.47% (inactive),–

Compound,"activity change, negative = inhibition",AC50
COc1ccc(Nc2cccc(Cl)c2)c(C(=O)O)c1,-13.4% (inactive),–
COc1ccc(-c2csc(Nc3ccc(S(=O)(=O)Nc4cc(C)on4)cc3)n2)cc1,-8.72% (inactive),–
COc1ccc(OC)c(N(CC(N)=O)S(=O)(=O)c2ccc(OC)c(OC)c2)c1,-1.8% (inactive),–
CC1CCC2C(C1)Nc1c(C(=O)O)cccc1C2(C)C (stereo unspecified),-7.59% (inactive),–
Cc1ccc(N2CCN(C(=O)CNS(=O)(=O)c3ccc(Br)s3)CC2C)cc1 (stereo unspecified),-2.85% (inactive),–
CCCCCCCc1c(C#N)c(N)[nH]c(=S)c1C#N,-5.05% (inactive),–
COc1cc2c(ccc3cc(OC)c(OC)c(O)c32)cc1O,-17% (inactive),–
O=C(Nc1nc(-c2ccccc2)ns1)c1cccs1,0.554% (inactive),–
COc1cccc(/C=N/n2c(-c3cc(C)[nH]n3)n[nH]c2=S)c1OC,-11.2% (inactive),–
Cc1cc(C)cc(N2C(=O)CSC2c2ccccn2)c1 (stereo unspecified),-4.34% (inactive),–
NNC(=O)CCc1nc2ccc(O)cc2[nH]1,–,10.3 µM (active)
S=c1[nH]nc(-c2ccncc2)n1Cc1ccco1,-1% (inactive),–
Nc1ccc(CCc2ccc(N)cc2)cc1,2.66% (inactive),–
CCN(CCCNS(=O)(=O)c1ccc2c(c1)CCN2C(C)=O)c1cccc(C)c1,-1.53% (inactive),–
N#CC1=C(N)n2c(s/c(=C\c3cccs3)c2=O)=C(C#N)C1c1cccs1 (stereo unspecified),-4.78% (inactive),–
NNc1nc2ccc(F)cc2s1,2.12% (inactive),–
Cc1ccc(S(=O)(=O)Nc2cc(C)c(O)cc2C)cc1,-3.78% (inactive),–
CN(CCCNC(=O)c1cccc(N2CCCC2=O)c1)c1ccccc1,-1.85% (inactive),–
COc1cc(C(=O)n2nc(C)cc2C)ccc1O,-6.95% (inactive),–
COc1cc(C(=O)N/N=C/c2cccc(Oc3ccccc3)c2)ccc1O,-5.05% (inactive),–
Nc1ccc(-c2nc3ccccc3[nH]2)cc1,-5.97% (inactive),–
CN(C)c1ccc(NC(=O)Nc2ccc3snnc3c2)cc1,-3.85% (inactive),–
COc1ccccc1NC(=O)Nc1ncccc1C,-3.86% (inactive),–
Cc1ccc(C2SCC(=O)N2c2ccccc2)cc1 (stereo unspecified),-0.588% (inactive),–
COc1ccc(-c2n[nH]c(=S)n2-c2ccc(C)cc2)cc1OC,-2.1% (inactive),–

Compound,"activity change, negative = inhibition",AC50
CCN(CC)c1ccc(CN2CCCCCC2)cc1,-1.83% (inactive),–
Cc1ccc(Nc2c(-c3ccccc3O)nc3cnccn23)cc1,0.898% (inactive),–
COc1cc(/C=N\NC(=O)c2ccc(-c3ccccc3)cc2)cc(OC)c1O,-2.4% (inactive),–
CC(C)c1ccc(NC(=O)Cc2c(C(=O)O)n(C)c3ccccc23)cc1,-6.86% (inactive),–
O=C(Nc1ccc2snnc2c1)N1CCN(c2ccccc2)CC1,-2.31% (inactive),–
O=C1NC(=O)/C(=C/c2cc3c(cc2Br)OCO3)S1,-2.95% (inactive),–
COc1ccc(-c2n[nH]c(C)c2-c2ccccc2OC)c(O)c1,-3.28% (inactive),–
COc1cc(/C=C/c2ccc(O)cc2)cc(OC)c1,-7.17% (inactive),–
Oc1ccc(Br)cc1-c1cc(-c2ccco2)[nH]n1,-3.86% (inactive),–
COc1ccc2nc(-c3ccc(N)cc3)[nH]c2c1,-3.19% (inactive),–
Cc1ccc2nc(C)cc(N/N=C/c3ccccc3O)c2c1,-1.87% (inactive),–
O=C(NNS(=O)(=O)c1ccc(F)cc1)c1cc2ccccc2cc1O,-9.25% (inactive),–
O=C(O)C(c1ccccc1)N1C(=O)/C(=C\c2ccc(O)c(O)c2)SC1=S (stereo unspecified),–,5 µM (active)
CCN(CC)c1ccc(CNc2ccc3c(c2)ncn3CC)cc1,-4.04% (inactive),–
Oc1ccc(/C(Cc2ccccn2)=N\Nc2ccccc2)c(O)c1,-13% (inactive),–
O=C(O)c1ccc(Sc2nnc(-c3cccc(Br)c3)o2)c([N+](=O)[O-])c1,0.002% (inactive),–
Cc1ccc(C(=O)Nc2cccc([N+](=O)[O-])c2)cc1S(=O)(=O)Nc1ccc(C(=O)O)cc1,-1.41% (inactive),–
O=C(N/N=C/c1cccc(O)c1)N/N=C/c1cccc(O)c1,-15% (inactive),–
CC(=O)NC(C)C(c1cccs1)N1CCN(c2ccccc2)CC1 (stereo unspecified),-0.36% (inactive),–
Nc1ccc(-c2nc3cc(N)ccc3s2)cc1,7.41% (inactive),–
O=C(NCc1ccccn1)c1ccc2c(c1)N(Cc1ccccc1)CCS2,0.248% (inactive),–
